Test results from PubChem BioAssay (NCI).
This is part of a sample that, as a whole, favours compounds with a hit. Of some 79,000 tested, about 15% had one in any assay. Active and inactive are the calls of the source. Cut-off read from the data, not from the text of the source: active = growth inhibition above about 70%; inactive = the rest.

Tests used:
[1] = NCI Yeast Anticancer Drug Screen. Data for the rad52 strain (AID 147);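 note: 0% = growth of vehicle-treated control cultures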; conditions: S. cerevisiae rad52 mutant growth inhibition, stronger effect = higher value
Summary of the method: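 Yeast strain carrying a DNA damage repair alteration was exposed to test compounds. Growth inhibition was measured relative to vehicle-treated controls.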

[2] = NCI Yeast Anticancer Drug Screen. Data for the wt1 strain (AID 149);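 note: 0% = growth of vehicle-treated wt1 cultures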; conditions: S. cerevisiae wt1 strain (SPY 50644) growth inhibition, stronger effect = higher value
Summary of the method: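 wt1 yeast, compound-treated; % growth inhibition vs vehicle control.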

[3] = NCI Yeast Anticancer Drug Screen. Data for the mgt1 strain (AID 153); conditions: S. cerevisiae mgt1 mutant growth inhibition, stronger effect = higher value
Summary of the method: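 Yeast mgt1 strain (DNA repair/cell-cycle alteration panel) exposed to compounds; growth inhibition measured relative to vehicle-treated controls.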

[4] = NCI Yeast Anticancer Drug Screen. Data for the rad50 strain (AID 155);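 note: 0% = growth of vehicle-only cultures of the same strain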; conditions: S. cerevisiae rad50 strain growth inhibition, stronger effect = higher value
Summary of the method: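 Genetically altered yeast (DNA repair pathway); compound treatment; growth inhibition vs vehicle ctrl.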

[5] = NCI Yeast Anticancer Drug Screen. Data for the mec2-1 strain (AID 157); conditions: S. cerevisiae mec2-1 strain, stronger effect = higher value
Summary of the method: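 mec2-1 yeast strain, carrying an alteration in DNA damage repair or cell cycle control, was exposed to compounds; growth inhibition was measured relative to vehicle-treated controls.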

[6] = NCI Yeast Anticancer Drug Screen. Data for the rad14 strain (AID 159);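 note: 0% = growth of vehicle-treated control cultures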; conditions: S. cerevisiae rad14 strain growth inhibition, stronger effect = higher value
Summary of the method: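 Test compounds were applied to a repair-deficient yeast strain. Its growth was then compared with that of cultures given vehicle alone, and inhibition was expressed relative to those controls.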

[7] = NCI Yeast Anticancer Drug Screen. Data for the sgs1 mgt1 strain (AID 161);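 note: 0% = growth of cultures given vehicle only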; conditions: S. cerevisiae sgs1 mgt1 strain, stronger effect = higher value
Summary of the method: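 Growth of a repair-deficient yeast mutant was monitored after compound treatment and expressed as inhibition relative to vehicle-treated cultures.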

[8] = NCI Yeast Anticancer Drug Screen. Data for the CLN2oe strain (AID 163);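 note: 0% = growth of vehicle-only control cultures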; conditions: S. cerevisiae CLN2oe strain, stronger effect = higher value
Summary of the method: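 Yeast cells carrying a defined cell-cycle control alteration were exposed to test compounds. Growth inhibition was scored against vehicle-treated control cultures.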

[9] = NCI Yeast Anticancer Drug Screen. Data for the cln2 rad14 strain (AID 165);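 note: 0% = growth equal to vehicle treated cultures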; conditions: S. cerevisiae cln2 rad14 strain, stronger effect = higher value
Summary of the method: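 Yeast carrying cln2 and rad14 alterations (cell cycle control and DNA damage repair) were exposed to compounds. Growth inhibition was measured against vehicle-treated controls.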

[10] = NCI Yeast Anticancer Drug Screen. Data for the bub3 strain (AID 167); conditions: S. cerevisiae bub3 mutant strain, stronger effect = higher value
Summary of the method: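 Yeast carrying a defined mutation is treated with each compound, and growth is compared with that of vehicle-exposed cells to give inhibition.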

[11] = NCI Yeast Anticancer Drug Screen. Data for the wt2 strain (AID 169);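 note: 0% = growth of vehicle-treated yeast cultures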; conditions: S. cerevisiae wt2 strain growth inhibition, stronger effect = higher value
Summary of the method: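 Yeast cells were exposed to test compounds, and growth inhibition was measured relative to vehicle-treated controls.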

[12] = NCI Yeast Anticancer Drug Screen. Data for the mlh1 strain (AID 171);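 note: 0% = growth of vehicle-treated control cultures of the same strain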; conditions: S. cerevisiae mlh1 strain growth inhibition, stronger effect = higher value
Summary of the method: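 Yeast carrying a defined genetic alteration in DNA damage repair or cell cycle control were exposed to test compounds. Growth inhibition was measured relative to vehicle-treated controls.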

[13] = NCI Yeast Anticancer Drug Screen. Data for the sgs1 strain (AID 173);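 note: 0% = growth of vehicle-only control cultures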; conditions: S. cerevisiae sgs1 mutant, stronger effect = higher value
Summary of the method: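 Yeast mutant strains carrying defined defects in DNA damage repair or cell cycle control were exposed to test compounds. Growth inhibition was scored against vehicle-treated controls.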

[14] = NCI Yeast Anticancer Drug Screen. Data for the mlh1 rad18 strain (AID 175); conditions: S. cerevisiae mlh1 rad18 strain growth inhibition, stronger effect = higher value
Summary of the method: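 Growth inhibition of the yeast strain was measured after compound exposure and expressed relative to vehicle-treated controls. The strain carries defined defects in DNA damage repair.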

[15] = NCI Yeast Anticancer Drug Screen. Data for the rad18 strain (AID 177); conditions: S. cerevisiae rad18 mutant growth inhibition, stronger effect = higher value
Summary of the method: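 Yeast carrying a defined DNA damage repair alteration were exposed to compounds. Growth inhibition was expressed relative to vehicle-treated controls.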

[16] = at 5.0 µM (retest, dose inferred, filed as 0.5)
[17] = at 50.0 µM (retest, dose inferred, filed as 5.0)

Measured: growth inhibition

NC(N)=N/N=C\c1c2ccccc2cc2ccccc12
inactive: [1]; at 1.2 µM -73% | [1]; at 3.7 µM -78% | [1]; at 11.0 µM -50% | [1]; at 33.0 µM 27% | [2]; at 1.2 µM -38% | [2]; at 3.7 µM -29% | [2]; at 11.0 µM -29% | [2]; at 33.0 µM -27% | [3]; at 1.2 µM -38% | [3]; at 3.7 µM -54% | [3]; at 11.0 µM -34% | [3]; at 33.0 µM 3% | [4]; at 1.2 µM -16% | [4]; at 3.7 µM -17% | [4]; [16] 22% | [4]; at 11.0 µM -8% | [4]; at 33.0 µM 36% | [4]; [17] 66% | [4]; at 50.0 µM 17.1% | [5]; at 1.2 µM -58% | [5]; at 3.7 µM -37% | [5]; [16] 18% | [5]; at 11.0 µM -45% | [5]; at 33.0 µM -10% | [5]; [17] 42% | [5]; at 50.0 µM 36.9% | [6]; at 1.2 µM -50% | [6]; at 3.7 µM -41% | [6]; at 11.0 µM -45% | [6]; at 33.0 µM 9% | [7]; [16] 8% | [7]; [17] 47% | [7]; at 50.0 µM 33.6% | [8]; at 1.2 µM -29% | [8]; at 3.7 µM 6% | [8]; at 11.0 µM -4% | [8]; at 33.0 µM 18% | [9]; [16] -2% | [9]; [17] 25% | [9]; at 50.0 µM 1.85% | [10]; at 1.2 µM -43% | [10]; at 3.7 µM -55% | [10]; [16] 3% | [10]; at 11.0 µM -59% | [10]; at 33.0 µM -44% | [10]; [17] 14% | [10]; at 50.0 µM 21% | [11]; at 1.2 µM -47% | [11]; at 3.7 µM -64% | [11]; at 11.0 µM -59% | [11]; at 33.0 µM -35% | [12]; at 1.2 µM -61% | [12]; at 3.7 µM -45% | [12]; at 11.0 µM -44% | [12]; at 33.0 µM 11% | [13]; at 1.2 µM -25% | [13]; at 3.7 µM -31% | [13]; at 11.0 µM -44% | [13]; at 33.0 µM -1% | [14]; [16] 29% | [15]; at 1.2 µM -74% | [15]; at 3.7 µM -68% | [15]; at 11.0 µM -51% | [15]; at 33.0 µM -30%
active: [1]; at 100.0 µM 94% | [2]; at 100.0 µM 95% | [3]; at 100.0 µM 95% | [4]; at 100.0 µM 94% | [5]; at 100.0 µM 93% | [6]; at 100.0 µM 95% | [8]; at 100.0 µM 78% | [10]; at 100.0 µM 75% | [11]; at 100.0 µM 96% | [12]; at 100.0 µM 93% | [13]; at 100.0 µM 93% | [14]; [17] 81% | [14]; at 50.0 µM 72.7% | [15]; at 100.0 µM 95%
